Sampled rows, rich in hits. Any-hit rate of the full collection: about 14%.
Shiga toxin inh – blocks Shiga toxin action in Vero cells; inhibition, % at 38.7 µM; hit rate 9.2% among 290,000; Vero cells, Shiga toxin protein synthesis inhibition reporter; in the data active = inhibition mostly above about 28%, no sharp cut-off; inactive = mostly below about 43%; note: 0% is about no effect
CHX counter – counter-screen hit for Shiga toxin inhibitors, cycloheximide; hit rate 12% among 300,000; AID 2314; max response, %; cell reporter, cycloheximide protein synthesis inhibition counterscreen; in the data active = max response mostly above about 13%, no sharp cut-off; inactive = mostly below about 14%; note: read at 38.3 µM for the half of the compounds with a filed dose; 0% is about no effect
FBPA Giardia inh – blocks Giardia fructose-bisphosphate aldolase activity | A8B2U2 | purified Giardia FBPA | Potency, µM (titrated, usually from 59.6 µM), for the others: at the top dose activity, negative = inhibition, hits mostly inhibitors | hit rate 0.71% among 290,000 | AID 2451; note: potency is the fitted concentration of half-maximal effect; % is set by controls: 0 for no effect and ±100 for the full control effect; nearly all actives have a fitted effect of over 55% in size
Target sequence (A8B2U2 whole entry, looked up): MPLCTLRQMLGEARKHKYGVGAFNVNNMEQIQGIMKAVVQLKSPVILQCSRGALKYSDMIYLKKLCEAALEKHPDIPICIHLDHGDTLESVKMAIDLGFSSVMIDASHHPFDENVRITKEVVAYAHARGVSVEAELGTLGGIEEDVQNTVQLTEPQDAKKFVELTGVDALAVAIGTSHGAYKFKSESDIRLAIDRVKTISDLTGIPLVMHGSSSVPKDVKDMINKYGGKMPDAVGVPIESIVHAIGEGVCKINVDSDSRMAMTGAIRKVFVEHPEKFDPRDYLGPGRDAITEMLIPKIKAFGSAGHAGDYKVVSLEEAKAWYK
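Giardia FBPA (40 nM reagent) was preincubated 10 min at RT with compound (up to 57.5 uM final), then substrate plus GAPDH/TPI/NAD/arsenate coupling system with diaphorase/resazurin was added; resorufin fluorescence (525/598 nm) was read after 20 min.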
LmPK inhibitor – blocks Leishmania mexicana pyruvate kinase activity; Q27686; purified LmPK, Kinase-Glo ATP luminescence, 1 h; Potency, µM (series often up to 57.5 µM), for the others: at the top dose activity change, negative = inhibition, most hits filed as inhibitors; hit rate 0.37% among 290,000; note: potency is the fitted concentration of half-maximal effect; % is set by controls: 0 for no effect and ±100 for the full control effect
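Pyruvate kinase activity monitored as ATP production (luciferase luminescence). Conditions: 0.1 nM enzyme, 0.5 mM PEP, 0.1 mM ADP, 1 h, RT; normalized against uninhibited and no-enzyme wells.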
NS1 function inh – influenza NS1 inhibition; AID 2326; hit rate 0.4% among 270,000; Potency, µM (doses to about 46.1 µM), for the others: top-dose activity, positive = more growth; calls by dose curve; note: potency is the fitted concentration of half-maximal effect; actives are rising curves; nearly all actives have a fitted effect of over 50% in size
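OD600 was taken as the measure of yeast growth restored by compound in an NS1-expressing S. cerevisiae strain. Cells had been washed out of glucose medium and diluted 1:100 into galactose -URA medium, pH 6.0.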
Active calls of the source: *; ? = inconclusive; nt = no result shown; [ ] = dose if it differs, or a comment. Unless noted, calls come from the whole dose curve; as a rule, active = well fitted curve in the direction sought with a large enough effect; inconclusive = small, poorly fitted or top-dose-only effect, or another doubt; inactive = no such curve, though single readings can be large; an effect the other way counts as inactive or inconclusive.

SMILES	Shiga toxin inh	CHX counter	FBPA Giardia inh	LmPK inhibitor	NS1 function inh
COc1ccc(C(=O)N2CCC3(CCN(Cc4ccc(C#N)cc4)CC3)CC2)cc1	nt	nt	1%	nt	nt
COc1ccc(C2/C=C\CN(CC3CC3)C(Cc3ccccc3)C(=O)N2Cc2ccc(F)cc2)cc1 (stereo unspecified)	-3	16	0%	nt	nt
CC1CCCCN1C(=O)C1CCN(c2nc(-c3ccccc3)nc3c2CCC3)CC1 (stereo unspecified)	5	4	-8%	0%	-1%
C[C@H](c1ccccc1)N1CCN([C@@H](C)c2ccccc2)CC1	nt	nt	nt	nt	-3%
CN(C)CCC(C#N)(c1ccccc1)c1ccccc1	nt	nt	nt	nt	-6%
CN(C)c1ccc(C(CNS(=O)(=O)c2ccc3ccccc3c2)c2c[nH]c3ccccc23)cc1 (stereo unspecified)	27	23*	-8%	0%	?
COc1ccc(CNc2ccccc2SC)cc1OC	33	37*	?	-9%	-4%
CCCc1cc(F)c(S(=O)(=O)N2CCN(S(=O)(=O)c3ccc4c(c3)OCCO4)CC2)cc1F	-8	-5	nt	nt	nt
O=C(Cc1ccc(Cl)cc1)Nc1ccc(Cl)cn1	67*	44*	3%	2%	5%
O=C(CSc1ccc(Cl)cc1)NCc1ccco1	34	32*	-2%	-7%	-3%
Cc1ccccc1N=Nc1c(C)[nH]n(-c2ccccc2)c1=O	8	-4	0%	11%	5%
O=C(N/N=C/c1cccc(F)c1)c1cc(-c2ccco2)nc2ccccc12	86*	71*	-12%	3%	-1%
CCCCc1nc2c(c3c1C[C@H](C)OC3)CN(S(=O)(=O)c1ccc(C)cc1)CC2	nt	nt	-2%[12.9 µM]	0%[11.5 µM]	nt
C=CCNC(=O)CN1CCC(NC(=O)c2ccco2)CC1	-11	-6	-2%	1%	-2%
COc1cc(/C=N/NC(=O)c2cc(-c3ccccc3)nc3ccccc23)ccc1O	45*	23*	-1%	-7%	25%
c1csc(-c2nn3c(-c4ccncc4)nnc3s2)c1	12	-2	0%	1%	?
Cc1cc(/C=C2\SC(=S)NC2=O)c(C)n1-c1ccccc1	58*	44*	4%	-18%	1%
Cc1cccc(CN2CCCC(C(=O)Nc3ccc(-c4cscn4)cc3)C2)c1 (stereo unspecified)	-7	12	nt	4%	-2%
Cc1ccc2nc(NC(=O)CN3CCN(c4ccccn4)CC3)sc2c1	16	-3	7%	1%	1%
COC(=O)C1=C(C)N(Cc2ccccc2)C2=C3C(=O)OCCC3[C@@](O)(C(=O)OC)C(=O)N2C1c1ccccc1 (stereo partly specified)	nt	nt	1%[12.9 µM]	nt	nt
COc1ccc(-c2nnc(SCC(=O)N3CCCCC3)o2)c(OC)c1	25	30*	1%	-4%	0%
CSc1nc(-c2ccc(Cl)cc2)nn1C(=O)c1ccco1	65*	62*	-1%	7%	-10%
CC(C)c1cc(C(=O)Nc2cccnc2)no1	48*	37*	-11%	-2%	-5%
O=C(c1cccs1)N1CCN(C23CC4CC(CC(C4)C2)C3)CC1	-15	-1	nt	-6%	-48%
O=c1oc2cc(O)ccc2cc1-c1ccc2c(c1)OCCO2	nt	nt	4%	nt	nt
SMILES	Shiga toxin inh	CHX counter	FBPA Giardia inh	LmPK inhibitor	NS1 function inh
O=C(CN1C(=O)c2ccccc2C1=O)Oc1ccc(F)cc1	-2	-1	13%	-3%	-7%
O=C(Nc1ccccc1)OCc1ccccn1	57*	26*	0%	-4%	-6%
C/C(=N\Nc1cc(C(F)(F)F)ccc1Cl)c1ccncc1	2	-3	10%	2%	-4%
COc1ccc2c(Cl)c(C(=O)N/N=C/c3cccnc3)sc2c1	47*	20*	-8%	1%	4%
O=S(=O)(Cc1ccccc1)N1CCN(c2ncccn2)CC1	8	-2	nt	-3%	0%
CN1CCS/C1=C/C=C1/SC(=S)N(Cc2ccccc2)C1=O	13	26*	?	0%	25%
COc1ccc(/C(N)=N/OC(=O)c2ccc(C)c([N+](=O)[O-])c2)cc1OC	-1	-3	3%	9%	-7%
CO[C@H]1C[C@@H]2C[C@H](O)C[C@@H](CC(=O)O[C@@H](/C=C\CC(C)C)C[C@@H]3CC[C@H](C)[C@@H](C1)O3)O2	nt	nt	1%[12.9 µM]	nt	nt
CC(=O)Nc1ccc(/C=N/Nc2nc3ccccc3s2)cc1	72*	54*	-1%	-7%	3%
O=C(CSc1ccc([N+](=O)[O-])cn1)Nc1ccc2c(c1)OCO2	49	2	-8%	9%	-9%
C=CCOc1ccc(/C=N/O)cc1Cl	50*	20*	4%	-2%	-1%
COC(=O)C1C(=O)c2c([nH]c(C(=O)OC3CCCCCC3)c2C)CC1C (stereo unspecified)	57*	25*	5%	-1%	3%
CC(=O)Nc1nc(-c2ccc3c(c2)OCO3)cs1	61*	53*	0%	-5%	-4%
CCn1ncc(/C=N/NC(=O)c2ccc3c(c2)OCO3)c1C	23	4	1%	-3%	-5%
COc1ccc(C(=O)NC(=S)N2CC(C)OC(C)C2)cc1 (stereo unspecified)	-3	-3	?	1%	9%
O=C(NC(=S)Nc1cccnc1)c1cccc(Br)c1	63*	17*	?	-4%	-39%
COC(=O)c1ccc(CO/N=C/c2ccc(OC)cc2)o1	58*	53*	-2%	14%	nt
CCCCc1nc2cc(C(=O)N3CCCCC3CC(=O)OCC)ccc2o1 (stereo unspecified)	37	31*	1%	5%	9%
Cn1c(NCc2ccccc2O)nc2ccccc21	37	38*	6%	-7%	-6%
CN(C)CCCN(C(=O)c1ccc([N+](=O)[O-])o1)c1nc2cc3c(cc2s1)OCO3	60*	55*	?	-2%	-22%
Cc1ccc(NC(=O)NC(=O)N(C(C)C)S(=O)(=O)c2ccc(C)cc2)cc1	31	23*	-4%	1%	nt
COCCN=c1scc(-c2cc(OC)ccc2OC)n1/N=C/c1c[nH]c2ccccc12	-15	2	-4%	-2%	?
N/C(=N\OC(=O)c1csnn1)c1ccc(C(F)(F)F)cc1	72*	40*	0%	-4%	0%
O=C(N/N=C/c1cccc(O)c1)c1ccc2c(c1)OCCO2	9	9	nt	-4%	-3%
COc1ccc(Cl)cc1S(=O)(=O)NCc1nc2nc(C)cc(C)n2n1	4	-2	4%	0%	-1%
Cc1nonc1C(=O)N/N=C/c1cccc(O)c1	65*	54*	0%	14µM*	-12%

Compound activity from PubChem.
